aSyn 5UTR act – Activators via SNCA 5'UTR binding, MLPCN. activity score, % (tested at 7.5 µM), hits read low. alpha-synuclein 5'UTR reporter, activators screen. 300,000 tested, 7.1% active; in the data active = activity score below about -60%
The depositor's hits bear a star. Not all results are given here.

SMILES | aSyn 5UTR act
O=c1c2ccccc2c(-c2ccc(O)cc2)nn1-c1cccc(C(F)(F)F)c1 | 52
Cc1cccc(NC(=O)c2ccoc2C)n1 | -86*
Cc1nnsc1S(=O)c1ccc(Br)cc1 (stereo not drawn) | -148*
CCc1ccc(NC(=O)CSc2ccccn2)cc1 | -74*
CN(C)/N=C/C=C1\CCC/C(=C/c2cccs2)C1=O | -173*
Cc1ccc(/C=C/C(=O)c2c(C)nc3ccccn23)cc1 | -90*
CCN1CCN(Cc2ccc(NC(=O)c3cc(NC(=O)C(=O)c4c[nH]c5ccccc45)cc(OC)c3)cc2C(F)(F)F)CC1 | 117
CC1CCN(C(=O)c2cc3c(=O)n4ccccc4nc3s2)CC1 | -78*
CCc1ccc2nc(NC(=O)C3CSC4(C)CCC(=O)N34)sc2c1 (stereo not drawn) | -107*
O=C(c1cc2ccccc2o1)N1CCCCCC1 | -64*
CC(C)c1ccc(CNc2ccc3c(c2)ncn3C)cc1 | -206*
COc1cc(/C=C(/C(=O)c2cccs2)c2nc3ccccc3[nH]2)cc(OC)c1O | -224*
O=C(Nc1ccc(-c2ccc(N3CCCCC3)nn2)cc1)c1ccco1 | -131*
c1ccc(CCSc2ncnc3nc[nH]c23)cc1 | -75*
Cc1occc1C(=O)Nc1ccc2c(c1)OCO2 | -144*
Nc1ccc2c(c1)C(=O)c1ccccc1C2=O | -145*
Cc1ccc(C)c(OCc2cc(C(=O)N3CCN(c4ccccc4)CC3)no2)c1 | -115*
COc1ccc(/C=C2/SC(=O)NC2=O)cc1 | -118*
COc1ccc(OCC(=O)Nc2ccccc2O)cc1 | -160*
O=C(Nc1nnc(-c2ccccc2)s1)c1ccccc1O | -153*
O=C(C#Cc1ccccc1)c1ccco1 | -141*
NNC(=O)c1cccc(COc2cccc(Br)c2)c1 | -86*
O=C(Nc1nc2cc3c(cc2s1)OCCO3)c1ccc(N2C(=O)CCC2=O)cc1 | -65*
O=C(O)c1ccccc1OCc1nc2ccccc2s1 | -146*
COc1ccc2nc(NC(=O)CSc3nnc(-c4ccoc4C)n3C)sc2c1 | -134*
SMILES | aSyn 5UTR act
O=C(Nc1ccc2oc(-c3ccccc3Cl)nc2c1)c1ncn[nH]1 | -153*
Cc1cc2oc(=O)cc(CN3CCC(C)CC3)c2cc1C | -82*
C(=N\Nc1nncc2ccccc12)/c1ccccc1 | -75*
COc1cc(N2Cc3ccccc3C2)ccc1C=O | -151*
CCCC(=O)c1ccc(N2CCCCC2)c(F)c1 | -126*
COc1ccc(/C(C)=N/NC(=O)c2ccccc2OCc2ccccc2)c(OC)c1 | -118*
O=C(Nc1ccccc1)OC1CC2CC1C1CCCC21 (stereo not drawn) | -141*
Nc1c(-c2ccc(Cl)cc2)nnn1-c1ccccc1 | -159*
CCn1c(C)nc2cc(C(=O)OC(C(F)(F)C(F)F)C(F)(F)C(F)F)ccc21 | -73*
COc1ccccc1NC(=O)c1coc(=O)c(Br)c1 | -63*
O=C(Nc1cccc(O)c1)c1ccc(Br)cc1 | -181*
O=C(Nc1ccc(F)cc1)c1ccc2nc[nH]c2c1 | -82*
O=C(OCC(=O)N1CCCC1=O)c1nc(Cl)c(Cl)c(Cl)c1Cl | -131*
CC(=O)Nc1ccc(S(=O)(=O)N2CCN=C2SCc2ccc(C)cc2)cc1 | -72*
CCOC(=O)c1ccc(Nc2cnc3ccccc3n2)cc1 | -176*
COc1ccc(COC(=O)c2cc([N+](=O)[O-])ccc2N2CCOCC2)cc1F | 68
O=C1C(=O)N(c2cccc(Cl)c2)C(c2ccccc2[N+](=O)[O-])/C1=C(\O)c1ccccc1 (stereo not drawn) | -88*
CC(=O)c1ccc(NC(=O)c2noc3c2CCC3)cc1 | 71
CCn1cnc2sc(C(=O)Nc3ccc4c(c3)OCO4)c(C)c2c1=O | -145*
CN=c1sc(C(=O)Nc2cccc(Cl)c2)cc(=O)n1C | -140*
COc1cc(N)ccc1C(=O)O | -76*
c1ccc(Nc2ccccc2Nc2ccccn2)nc1 | -63*
COc1ccc2c(c1)C(=O)c1ccccc1CO2 | -242*
CC(C)c1ccc(/C=N/N2CCN(c3ccccn3)CC2)cc1 | -122*
Cc1ccc(-c2csc(NC(=O)c3ccccc3F)c2C(=O)O)cc1 | -102*
SMILES | aSyn 5UTR act
O=C(NCC1CC1(Cl)Cl)Nc1ccc(Cl)c(Cl)c1 (stereo not drawn) | -156*
COc1ccc(C(=S)NC2CCCCC2)cc1 | -80*
C=CCn1c(N)c(C(=O)Nc2ccc(C)cc2)sc1=S | -149*
COc1ccc2nc(NC(=O)c3ccc(F)cc3)sc2c1 | -156*
Cc1sc2c(c1C)CN(C(C)(C)C)CN2C(=O)c1ccccc1 | -64*
Cc1ccc(CC(=O)Nc2ccc(Cl)cn2)cc1 | -101*
CCc1ccccc1OCC(=O)Nc1nc(-c2cccnc2)cs1 | 70
O=C(COc1ccccc1-c1ccccc1)NNC(=O)NC1CCCCC1 | -83*
COc1ccc(Br)cc1CNC(=O)C1CCN(C(=O)N(C)C)CC1 | 78
COc1ccc2[nH]cc(/C=C/C(=O)c3ccccc3)c2c1 | -245*
CCOC(=O)C1(Cc2cccc(OC)c2)CCCN(C(=O)CSC)C1 (stereo not drawn) | -97*
COc1cccc(N/N=C/c2cccc(Br)c2O)c1 | -117*
Cn1c(=O)n(C)c2cc(NC(=O)c3cc4ccccc4o3)ccc21 | -146*
Brc1ccc(CNc2ccc3ncccc3c2)cc1 | -194*
CCN(CC)Cc1ccc(NC(=O)c2sc3cc(Cl)ccc3c2Cl)cc1 | 104
COc1c(C)cccc1C(=O)Nc1ccc(N2CCN(S(C)(=O)=O)CC2)cc1 | -146*
Cn1c(SCc2ccc(F)cc2)nnc1-c1ccccn1 | -168*
O=C1/C(=C/c2cccs2)SC(=S)N1CCC(=O)N1CCCCC1CCO (stereo not drawn) | -109*
O=[N+]([O-])c1ccccc1N/N=C/c1ccc2c(c1)OCO2 | -95*
CCCCCCCCCCOC(=O)Cn1c(COc2ccc(Cl)cc2)[n+](C)c2ccccc21 | 83
COc1cccc(C(=O)Oc2c(CN3CCOCC3)cc(Cl)c3cccnc23)c1 | 89
Cc1ccccc1NC(=O)c1ccc2ccccc2c1 | -150*
Clc1cnc(N/N=C/c2cccs2)c(Cl)c1 | -193*
O=c1cc(-c2ccc(O)cc2)oc2cc(O)cc(O)c12 | -269*
COc1cc(/C=N/Nc2cccc3cccnc23)cc(OC)c1O | -94*
SMILES | aSyn 5UTR act
CCc1ccc(NS(=O)(=O)c2ccc3[nH]cc(C(=O)N4CCc5ccccc54)c(=O)c3c2)cc1 | -128*
Cc1csc(NC(=O)c2ccccc2O)n1 | -84*
COc1cccc(CN(C)C(=O)c2ccc(COc3ccc(Cl)cc3)cc2)c1OC | -101*
CCN1CCN(C(=O)c2cc3ccc(OC)cc3[nH]2)CC1 | -135*
O=C(Nc1sc2c(c1C(=O)O)CCCCC2)c1ccco1 | -96*
Cc1ccccc1NC(=O)c1onc2c1CCCC2 | -131*
O=c1c2ccccc2oc2cc(-c3ccc4[nH]ccc4c3)ccc12 | -97*
c1cnc2c(SCc3ccc(-c4nnco4)cc3)cccc2c1 | -82*
Cc1ccc(NC(=O)CNC(=O)c2ccccc2F)cc1Cl | -69*
Nc1ccc(-c2nc3ccc(C(=O)O)cc3s2)cc1 | 95
O=C(Nc1ccccn1)c1ccc2c(c1)S(=O)(=O)c1ccccc1C2=O | -90*
COC(=O)CN1C(=O)S/C(=C/c2cc(C)n(C)c2C)C1=O | -167*
